High-throughput results from PubChem BioAssay.
Only some compounds are listed: those with a hit (about 0.36% of all), similar ones and a draw of the others.
Ba CapD inh: inhibitors of Bacillus anthracis CapD enzyme; purified CapD enzyme, fluorescence intensity read-out; stronger effect = lower value; z-score (test concentration not listed); hit rate 0.23% among 140,000; in the data active = z-score mostly below about -2.9, no sharp cut-off; inactive = mostly above about -1.9
AID504770: E. coli YBA685 growth inhibition, screen for V. cholerae RctB inhibitors; E. coli YBA685 rctB-dependent plasmid, OD600 growth, 3 h; stronger effect = lower value; z-score (test concentration not listed); hit rate 0.27% among 130,000; AID 504770; in the data active = z-score below about -2, passing the limit was not always enough
Numbers stand for hits.

What do the screens show for `O=C(O)c1ccc2[nH]c3c(c2c1)CSCC3`?
Ba CapD inh: -7.4; AID504770: inactive

What do the screens show for `Cc1ccc2oc(=O)n(CC(=O)C(C)(C)C)c2c1`?
Ba CapD inh: inactive; AID504770: -2.1

What do the screens show for `CC1(C)CC(=O)C=C(Nc2ccccc2F)C1`?
AID504770: -2.5

How did COCCOC(=O)C1=C(C)NC2=C(C(=O)CC(c3cccs3)C2)C1c1coc2ccc(C)cc2c1=O (centres undefined) do in these assays?
Ba CapD inh: inactive

Results for CCOc1ccc(C(=O)OCC(=O)NC2CCCCC2C)cc1 (centres undefined) ?
Ba CapD inh: inactive; AID504770: inactive

Results for N#CSCC(=O)c1ccc(Br)cc1 ?
Ba CapD inh: inactive; AID504770: inactive

How did CCCOC(=O)C1=C(C)NC2=C(C(=O)CC(c3ccc(OC)c(OC)c3)C2)C1c1ccccc1OC (centres undefined) do in these assays?
Ba CapD inh: inactive

Results for O=C(O)c1ccc(-n2cc(-c3nc4ccccc4o3)cn2)cc1 ?
Ba CapD inh: inactive

What do the screens show for `NNC(=O)C1COc2ccccc2O1` (centres undefined)?
Ba CapD inh: inactive

What do the screens show for `CC1COc2c(N3CCN(C)CC3)c(F)cc3c(=O)c(C(=O)Nc4ccc(F)c(F)c4)cn1c23` (centres undefined)?
Ba CapD inh: inactive

What do the screens show for `CCCCn1c(SCn2nnc3ccccc3c2=O)nc2cc(S(=O)(=O)N3CCCCC3)ccc21`?
AID504770: inactive

Results for Cc1ccc2c(c1)c(=O)c1ccccc1n2CC(=O)Nc1ccc(OCc2ccccc2)cc1 ?
Ba CapD inh: inactive

What do the screens show for `Cc1ccc(S(=O)(=O)N(CC(=O)Nc2c(C)n(C)n(-c3ccccc3)c2=O)c2ccc(C)c(Cl)c2)cc1`?
Ba CapD inh: inactive

Results for O=C1N(Cc2ccccc2)c2cccc3cccc(c23)N1Cc1ccccc1 ?
Ba CapD inh: inactive; AID504770: inactive

How did COc1ccc(-c2nc3cc(NC(=O)c4sc5ccccc5c4Cl)ccc3o2)cc1OC do in these assays?
Ba CapD inh: inactive

How did N#CC1=C(N)Oc2cc(O)ccc2C12C(=O)Nc1ccccc12 (centres undefined) do in these assays?
Ba CapD inh: inactive

What do the screens show for `CN1CCC(N(C2CC2)S(=O)(=O)c2ccccc2S(C)(=O)=O)CC1`?
Ba CapD inh: inactive

Results for O=C1Oc2ccccc2C2c3sc(=O)[nH]c3SC(c3ccccc3)C12 (centres undefined) ?
AID504770: inactive

How did COc1ccc(C2=NN3C(C2)c2ccccc2OC32C(=O)Nc3ccccc32)cc1 (centres undefined) do in these assays?
Ba CapD inh: inactive; AID504770: inactive

What do the screens show for `Cc1[nH]n(-c2ccccc2)c(=O)c1C(c1ccc(OC(=O)c2ccc(C(C)(C)C)cc2)cc1)c1c(C)[nH]n(-c2ccccc2)c1=O`?
Ba CapD inh: inactive

How did C=CCOc1ccc(-c2nc3c(sc(=S)n3CC=C)c(=O)[nH]2)cc1OC do in these assays?
Ba CapD inh: inactive; AID504770: inactive

What do the screens show for `CCOC(=O)CCc1c(C)nc2ncnn2c1C`?
Ba CapD inh: inactive; AID504770: inactive

How did CC(Sc1ccc(Cl)cc1)C(=O)NNC(=O)OCCN1CCN(Cc2cc3ccccc3o2)CC1 (centres undefined) do in these assays?
Ba CapD inh: inactive

Results for O=C(O)C1Sc2[nH]c(=O)sc2C2c3ccc(O)cc3OC(=O)C12 (centres undefined) ?
Ba CapD inh: -8.8; AID504770: inactive

How did CC(=O)N1C(=O)c2ccccc2C1=O do in these assays?
Ba CapD inh: -5.4

How did CCOC(=O)c1cc(Cl)c(O)c(Cl)c1 do in these assays?
AID504770: inactive

How did CCn1cc(C(=O)O)c(=O)c2cc(F)c(N3CCNC(C)C3)c(F)c21 (centres undefined) do in these assays?
Ba CapD inh: inactive; AID504770: -3.6

How did CC(=O)N1CCN(C(=O)c2ccc(-n3c(C)ccc3C)cc2)CC1 do in these assays?
AID504770: inactive

Results for COc1ccc2c(c1)C1(NNc3ccccc3O1)C(=O)N2 (centres undefined) ?
AID504770: -10.7

Results for Cn1c(Cc2ccccc2)nnc1SCN1C(=O)c2ccccc2C1=O ?
AID504770: inactive

Results for O=C(NN1S(=O)(=O)c2ccccc2S1(=O)=O)c1cccc(Br)c1 ?
Ba CapD inh: -3.7

How did COc1ccc(-c2nc(N)s[n+]2-c2ccccc2)cc1 do in these assays?
Ba CapD inh: inactive; AID504770: inactive

Results for CCN1/C(=C\C(=O)C2CC2)Sc2ccccc21 ?
AID504770: inactive

How did O=C(CSc1nnc2sc3ccccc3n12)Nc1ccc(F)cc1 do in these assays?
Ba CapD inh: inactive

Results for CCCNC(=O)Cc1ncn[nH]1 ?
Ba CapD inh: inactive; AID504770: inactive

What do the screens show for `CCN1CCN(CCCNC(=O)c2cc3cc4ccc(Cl)cc4nc3o2)CC1`?
Ba CapD inh: inactive; AID504770: -2.3
